{"source": "PubChem BioAssay (Tox21)", "note": "Inconclusive results are not listed. Activity calls are given as the source filed them. Calls follow the shape of the full dose curve. % is scaled to controls: 0 for no effect and ±100 for the full control effect.", "data": [{"assay": "qHTS assay for small molecule agonists of the p53 signaling pathway (AID 651631); also: nearly all actives have a fitted effect of over 15% in size", "conditions": "HCT-116 p53RE-bla reporter, beta-lactamase FRET ratio, 16 h; series mostly up to 73.3 µM; activation: at the top concentration", "in_short": "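We treat p53RE-bla HCT-116 cells with compounds for 16 h at 37 °C, add LiveBLAzer B/G FRET substrate for 2 h at room temperature, and measure fluorescence intensity.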", "values": [{"smiles": "CC(O)COC(C)(C)C", "note": "(centres undefined)", "activation": "-1.88% (inactive)"}, {"smiles": "CCCCC1CCC(O)CC1", "note": "(centres undefined)", "activation": "-1.47% (inactive)"}, {"smiles": "CC(=O)O[C@H]1C[C@@H]2CC[C@@]1(C)C2(C)C", "activation": "-1.6% (inactive)"}, {"smiles": "C=C(C)[C@@H]1CC=C(C)CC1", "activation": "-2.26% (inactive)"}, {"smiles": "O=C[O][Al]([O]C=O)[O]C=O", "activation": "-1.99% (inactive)"}, {"smiles": "C#CCN[C@@H]1CCc2ccccc21", "activation": "-1.7% (inactive)"}, {"smiles": "Cc1c(N)cccc1Cl", "activation": "-4.01% (inactive)"}, {"smiles": "c1ccc(B(c2ccccc2)c2ccccc2)cc1", "activation": "1.77% (inactive)"}, {"smiles": "O=C1CCCCO1", "activation": "6.4% (inactive)"}, {"smiles": "Cn1c(=O)c2[nH]c(Br)nc2n(C)c1=O", "activation": "-5.4% (inactive)"}, {"smiles": "c1ccc2cnccc2c1", "activation": "0.487% (inactive)"}, {"smiles": "CC1=NN(c2ccc(S(=O)(=O)O)cc2)C(=O)C1", "activation": "-1.1% (inactive)"}, {"smiles": "CCCCOCC(C)O", "note": "(centres undefined)", "activation": "-2.7% [at 95.1 µM] (inactive)"}, {"smiles": "C=CCCCC", "activation": "-3.46% [at 95.1 µM] (inactive)"}, {"smiles": "O=C(NCN1CCOCC1)c1cnccn1", "activation": "-1.45% (inactive)"}, {"smiles": "N#Cc1cscn1", "activation": "-1.13% (inactive)"}, {"smiles": "COC(=O)c1cccc(Cl)c1", "activation": "-1.82% (inactive)"}, {"smiles": "CN1CCOC(c2ccccc2)c2ccccc2C1", "note": "(centres undefined)", "activation": "-3.72% [at 34.7 µM] (inactive)"}, {"smiles": "c1ccc2c(CC3=NCCN3)cccc2c1", "outcome": "inactive"}, {"smiles": "CC/C(C)=N\\O[Si](C)(O/N=C(\\C)CC)O/N=C(\\C)CC", "activation": "-3.25% [at 95.1 µM] (inactive)"}, {"smiles": "[O]=[Mo](=[O])=[O]", "activation": "-2.72% [at 34.7 µM] (inactive)"}, {"smiles": "C=CC/C=C/C", "activation": "1.02% [at 95.1 µM] (inactive)"}, {"smiles": "CC(C)CCOC(=O)c1ccccc1", "activation": "2.34% (inactive)"}, {"smiles": "CCO", "activation": "-5.22% [at 95.1 µM] (inactive)"}]}]}
